Values without a mark were called inactive. Calls follow the shape of the dose curve; as a rule, active = well fitted cell-killing curve with a large enough effect; inconclusive = small, poorly fitted or top-dose-only effect; inactive = flat fitted curve, though single readings scatter. Records with an inconclusive call do not appear.
Assay: Cell Viability - LYMP1-003 - Assay at 24 hr (AID 963);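 also: plate controls were DMSO only for no effect and tetraoctylammonium bromide positive control for full effect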
Conditions: LYMP1-003 lymphoblastoid cell viability; series mostly up to 92.2 µM; viability change, negative = cytotoxic: at the top concentration
Procedure, shortened: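 Cytotoxicity is scored as a concentration-dependent fall in ATP-linked luciferase signal in human lymphoblastoid LYMP1-003 cells treated 24 hr at 37 C in complete culture medium.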

Structure (SMILES)	viability change, negative = cytotoxic [%]
C[C@]12C/C(=C/O)C(=O)C[C@@H]1CC[C@@H]1[C@@H]2CC[C@@]2(C)[C@H]1CC[C@]2(C)O	-21
Oc1ccccc1-c1ccccc1	1.52
Clc1ccc(COC(Cn2ccnc2)c2ccc(Cl)cc2Cl)cc1 (stereo not given)	-19.3
Oc1ccc(Cl)cc1Cc1ccccc1	2.88
N[C@@H](Cc1ccc(N(CCCl)CCCl)cc1)C(=O)O	2.84
OCCOc1ccccc1	0.771
NCC(O)c1ccc(O)cc1 (stereo not given)	-0.647
CCCC(C)(COC(N)=O)COC(=O)NC(C)C (stereo not given)	-4.26
c1ccc2c(c1)Nc1ccccc1S2	0.606
CCOP(=S)(OCC)Oc1cc(C)nc(C(C)C)n1	-3.64
CNCC(O)c1ccc(O)cc1 (stereo not given)	0.458

Assay: Cell Viability - LYMP1-003 - Assay at 40 hr (AID 964); also: % is scaled to controls: 0 for no effect and ±100 for the full control effect; nearly all actives have a fitted effect of over 60% in size
Conditions: LYMP1-003 lymphoblastoid viability; series mostly up to 92.2 µM; activity change, negative = cytotoxic: at the top concentration
Procedure, shortened: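 Luminescent ATP signal (CellTiter-Glo) served as the viability read-out after 40 hr compound treatment of human lymphoblastoid LYMP1-003 cells at 37 C. Decreases in ATP were fitted with the Hill equation to give AC50.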

Structure (SMILES)	activity change, negative = cytotoxic [%]
Oc1ccccc1-c1ccccc1	-16.7
Oc1ccc(Cl)cc1Cc1ccccc1	6.92
N[C@@H](Cc1ccc(N(CCCl)CCCl)cc1)C(=O)O	14.9
OCCOc1ccccc1	1.29
NCC(O)c1ccc(O)cc1 (stereo not given)	-13.8
CCCC(C)(COC(N)=O)COC(=O)NC(C)C (stereo not given)	-1.61
c1ccc2c(c1)Nc1ccccc1S2	-0.821
CCOP(=S)(OCC)Oc1cc(C)nc(C(C)C)n1	1.25
CNCC(O)c1ccc(O)cc1 (stereo not given)	-6.36
